The list is not random: actives were taken first. Their share in the collection is about 11%.
Pf growth 48h = inhibits P. falciparum growth in the first generation, 48 h. P. falciparum luciferase growth in erythrocytes, 48 h. Potency, µM (doses to about 28.7 µM), most hits filed as inhibitors. 5.9% of 310,000 active. AID 504832
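Read-out is firefly luciferase luminescence from an integrated reporter in P. falciparum, so falling signal marks reduced parasite growth. Infected erythrocytes were at 2% hematocrit and 0.1% parasitemia (final) in Albumax-supplemented RPMI 1640.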
Pf growth 96h = inhibits malaria parasite growth, 96 h; Potency, µM (doses to about 28.7 µM), hits mostly inhibitors; 6.9% of 320,000 active; P. falciparum luciferase reporter growth, 96 h
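P. falciparum expressing integrated firefly luciferase grown in erythrocytes (2% hematocrit, 0.05% parasitemia final) with compounds for 96 hours at 37 C, 5% CO2. Growth inhibition read as loss of luminescence after adding luciferase detection reagent.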
Vaccinia Venus = vaccinia inhibition (Venus reporter); Vaccinia virus Venus reporter expression, fluorescence; Potency, µM (titrated, usually from 36.5 µM), usual class: inhibitors; 0.46% of 330,000 active; AID 720580; calls by dose curve; tested in A549 cells; also: nearly all actives have a fitted effect of over 30% in size
NS1 function inh = inhibitors of influenza NS1 protein function. Potency, µM (highest dose often 46.1 µM). 0.4% of 270,000 active. AID 2326; calls by dose curve; also: actives are rising curves; nearly all actives have a fitted effect of over 50% in size
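A cell-based growth assay was used: compounds that relieve NS1-induced slow growth of budding yeast raise OD600. Assay medium was yeast nitrogen base with ammonium sulphate and -URA supplement, pH 6.0, with 2% galactose.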
HCV inh = inhibitors of hepatitis C virus infection; Huh7.5.1 HCVcc-Cre infection, luciferase reporter, 44 h; Potency, µM (doses to about 41.8 µM), most hits filed as inhibitors; 3.4% of 340,000 active
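Luciferase read-out (15 sec integration) after a 15 min room-temperature substrate step quantifies HCVcc-Cre infection. Cells, 1,000 per well, had compound added 4 h post-plating, then virus at ~0.5 moi, and were cultured 44 h.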
VACV mCherry inh = inhibitors of vaccinia virus infection (mCherry reporter signal); Vaccinia virus mCherry reporter infection, fluorescence; Potency, µM (titrated, usually from 36.5 µM), hits mostly inhibitors; 0.63% of 310,000 active; AID 720579; calls by dose curve; tested in A549 cells; also: nearly all actives have a fitted effect of over 35% in size
Hits are given with their value; 0 = inactive; ? = inconclusive; - = no result given. Unless noted, calls follow the shape of the dose curve; as a rule, active = well fitted inhibition curve with a large enough effect; inconclusive = small, poorly fitted or top-dose-only effect, or another doubt; inactive = no such curve, though single readings can be large or run the other way.

SMILES | Pf growth 48h | Pf growth 96h | Vaccinia Venus | NS1 function inh | HCV inh | VACV mCherry inh
COC(=O)C[C@@H]1C=C[C@H](NS(=O)(=O)c2cccc(F)c2)[C@@H](CO)O1 | - | - | 0 | - | - | 0
CCCC(=O)Nc1ccc(-c2cnc(-c3ccc(NC(=O)CCC)cc3)nc2)cc1 | 0 | 0 | 0 | 0 | 0 | 0
O=C(NC1=NCCS1)C1CC(=O)N(c2ccccc2)C1 (configuration not stated) | 0 | 0 | - | 0 | 0 | -
CCOC(=O)[C@H]1[C@H]2COc3ccc(C)cc3[C@@H]2N2C(=O)c3cc(OC)c(OC)cc3NC(=O)[C@@]12C | 11.7µM | ? | 0 | - | ? | 0
Cc1ccc(C(CCN)c2ccco2)cc1 (configuration not stated) | 0 | - | - | 0 | 0 | -
COCc1ccc(C(=O)N2CCCC(Nc3ccc(F)c(F)c3)C2)s1 (configuration not stated) | 0 | 0 | 0 | 0 | 0 | 0
C#CCOCCOCCOCCNc1nc(N2CCN(C(=O)[C@H]([C@@H](C)CC)n3cc([C@@H](N)CC(C)C)nn3)CC2)nc(N2CCN(C(=O)[C@H](Cc3ccc(O)cc3)n3cc([C@@H](N)C(C)CC)nn3)CC2)n1 (some centres not stated) | 5.2µM | 5.2µM | 0 | 0 | 0 | 0
COc1ccc(C2=C(C)C(=O)N(Cc3ccc(C(=O)Nc4ccc(F)cc4C)cc3)S2(=O)=O)cc1 | - | - | 0 | - | - | 0
CCN(CC)c1ccc(C2Nc3cccc4cccc(c34)N2)cc1 | 10.4µM | ? | 0 | 0 | 0 | 0
Cc1nc(-c2ccc(NC(=O)c3ccccc3)cc2)cs1 | 0 | 0 | - | 0 | 11.2µM | -
Cc1nc2cc(-c3cccc(F)c3)nn2c(C)c1CCC(=O)NC(C)CCc1ccco1 (configuration not stated) | - | 10.4µM | 0 | 0 | 0 | ?
CCCCCCCCCC[n+]1cccc(Br)c1 | - | - | ? | - | - | 0
Cc1csc(NC(=O)CSc2nnc(-c3cccs3)n2C)n1 | 0 | 0 | - | 0 | 0 | -
CCOC(=O)C1=C(C)N=c2s/c(=C\c3ccc(C(=O)O)cc3)c(=O)n2C1c1ccc(F)cc1 (configuration not stated) | ? | ? | 0 | 0 | 0 | 0
COc1ccccc1NC(=O)CSc1ccc(-c2ccc(-n3ccnc3)cc2)nn1 | 12µM | ? | 0 | - | ? | 0
CC1=NN(c2ccccc2)C(=O)/C1=C\c1cn(C)c2ccccc12 | ? | ? | 0 | - | ? | 0
C#CCN(C[C@@H]1[C@@H](OC(=O)NCc2ccco2)[C@@H](OC(=O)NCc2ccco2)Cn2c(=O)ccc(=O)n21)S(=O)(=O)c1ccc(C)cc1 | - | - | 7.9µM | - | - | ?
Cc1ccc(-c2c[n+]3c(n2-c2ccccc2)CCC3)cc1 | 1.5µM | 0.15µM | 0 | 0 | ? | 0
CN(C(=O)c1ccco1)c1nc(-c2ccc(Cl)cc2)cs1 | 0 | 6.57µM | - | 0 | 0 | -
N#Cc1c(/N=C/c2cccs2)sc2c1CCCCC2 | 0 | - | 0 | 0 | 10µM | 0
N#CCc1nc(CSc2nc3ccccc3o2)cs1 | 0 | ? | 0 | 0 | 0 | 0
COc1ccc(-c2nc(-c3ccc(NC(=O)c4ccc(Br)o4)cc3)no2)cc1OC | ? | ? | 31.6µM | 0 | ? | -
COc1ccc(CCCc2nnc(SCC(=O)Nc3nc(C)cs3)n2C)cc1C | 13µM | - | - | 0 | 0 | -
CCCCn1c2ccc(F)cc2c2nnc(SCCN3CCOCC3)nc21 | ? | 2.62µM | 0 | 0 | ? | 0
Cc1cccc(NC(=O)c2cc(S(=O)(=O)c3ccccc3)ccc2Cl)c1 | - | 0 | ? | 0 | 7.94µM | -
SMILES | Pf growth 48h | Pf growth 96h | Vaccinia Venus | NS1 function inh | HCV inh | VACV mCherry inh
CC(C)CC1NC(=O)N(CC(=O)N2c3ccccc3NC(=O)C2(C)C)C1=O (configuration not stated) | 0 | 0 | 0 | 0 | 0 | 0
CCOC(=O)c1c(C)[nH]c(C(=O)COC(=O)c2ccco2)c1C | - | - | 0 | - | 0 | 0
CC(C)(C)c1cc(C(=O)NNc2cc(C(F)(F)F)ccc2Cl)n(Cc2ccccc2)n1 | 13µM | 12µM | ? | 0 | ? | ?
COc1ccccc1C(CCNCc1ccc(N(C)C)cc1)c1ccc(OC(C)C)cc1 (configuration not stated) | 8.3µM | 13µM | - | 0 | ? | -
N#C/C(=C\c1ccccc1)C(=O)NC1CC1 | 0 | 0 | - | 0 | 0 | -
CN(CCc1ccccn1)C(=O)CCC1CCCN(C(=O)c2cscn2)C1 (configuration not stated) | 0 | 0 | 0 | 0 | 0 | 0
COc1ccccc1C(=O)N(Cc1nc(-c2ccc(Cl)cc2)no1)C(C)C | - | 0 | 0 | 0 | 11.2µM | 0
COc1ccc(C(F)(F)F)cc1NC(=O)c1nc2nc(C)cc(C(F)F)n2n1 | 3.7µM | ? | 0 | 0 | 0 | -
O=C(COc1ccc(F)cc1)NC1CC(=O)N(c2ccc3c(c2)OCCO3)C1 (configuration not stated) | - | - | 0 | - | - | 0
CC(C)CC(=O)Nc1ccc(S(=O)(=O)N2CCCC2)cc1 | 0 | ? | - | 0 | 0 | -
CSc1nnc2c(n1)[nH]c1c(C)cccc12 | 8.28µM | 5.22µM | 0 | 0 | 0 | 0
Cc1ccc(Cl)cc1N1CCN(C(=O)C2CCCN(S(=O)(=O)c3cnc[nH]3)C2)CC1 (configuration not stated) | ? | ? | 0 | 0 | 0 | 0
Cc1csc2c(N3CCN(C(=S)Nc4ccc(C(F)(F)F)cc4)CC3)ncnc12 | 0 | 0 | - | 0 | 0 | -
COc1cc(C)c(Cl)cc1S(=O)(=O)N1CCSC1 | 0 | 11.7µM | 0 | 0 | 0 | 0
COc1cc(S(=O)(=O)Nc2ccccc2N2CCCCC2)ccc1NC(C)=O | 0 | ? | - | - | 0 | -
O=C(Cc1csc(-c2cccc(Cl)c2)n1)Nc1cccc(S(=O)(=O)NC2=NCCC2)c1 | ? | 0 | 0 | - | ? | 0
CCOc1ccccc1N=C1SCCCN1C | 0 | 0 | - | 0 | 0 | -
O=C1NC(=S)N/C1=C/c1ccc(Oc2ccc(C(F)(F)F)cc2[N+](=O)[O-])c(Cl)c1 | 0 | 0 | 0 | 0 | 0 | 0
COc1ccc(N2CCN(C(=O)CSc3ccc([N+](=O)[O-])cc3)CC2)cc1 | 0 | 0 | 0 | - | ? | 0
O=S(=O)(c1ccc(NC(=S)N/N=C/c2ccc(N3CCOCC3)cc2)cc1)N1CCOCC1 | 0 | 5.86µM | 0 | ? | 0 | 0
O=C(NC(N1CCOCC1)C(Cl)(Cl)Cl)c1ccc(Br)cc1 (configuration not stated) | 0 | 0 | 0 | - | 0 | 0
COc1ccc(CCNC(=O)NC2CCCCC2)cc1 | 0 | 0 | - | 0 | 0 | -
CCOC(=O)c1c(C)oc2c1c(C=NCCO)c(O)c1ccccc12 | ? | 13µM | ? | 0 | 0 | ?
Cc1sc2ncnc(N(C)Cc3ccco3)c2c1C | - | 0 | 0 | 0 | ? | -
O=C(NCCO)c1ccc(Cl)cc1 | - | - | - | 0 | - | -
COc1ccc(OC)c(C(c2nnnn2C2CCCC2)N2CCN(c3ccccc3F)CC2)c1 (configuration not stated) | 4.1µM | ? | 0 | 0 | ? | -
COc1ccc(NC(=S)NCC(c2ccco2)N2CCCC2)cc1 (configuration not stated) | 0 | ? | 0 | - | 0 | 0
Cc1ccc(/C=N/NC(=O)c2cc3c(s2)CCCC3)o1 | 8.3µM | ? | - | - | 0 | -
Cc1cccc(NC(=O)/C=C/c2cccs2)n1 | 0 | 0 | - | 0 | 0 | -
O=C(c1cccs1)N1CCC(c2nc3c(nnn3Cc3ccccc3Cl)c(=O)[nH]2)CC1 | 10.4µM | 0 | 0 | 0 | 0 | 0
